Hit rate of the full screen: of about 360,000 compounds, about 3,600 (1%) were called active. The sample holds actives, similar compounds and a random draw of the others, so the mix is not that of the screen. Unmarked numbers belong to inactive results.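 Rule for the calls: active = compounds whose plate-normalised and pattern-corrected inhibition of the luciferase reporter signal at the single screening dose is 50% or more; inactive = the rest.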

This experiment is described as follows: TROY pathway blockers in reporter cells – Q293 LMP1-TROYcd cells, NF-kB luciferase, uHTS, primary screen (AID 1347056). The following applies: 4 h, at 10 µM, hits give high values.
For orientation: inhibition means the drop in the measured response relative to a control, in per cent. Take `C/C(CC(=O)NCc1ccc(Cl)cc1)=N\NC(=O)COc1ccc(C)cc1Br`: the inhibition was -10.5%.

Turning to `CCC(C)(C)NC(=O)CN(Cc1cccs1)C(=O)CNS(=O)(=O)c1ccc(F)cc1`, the inhibition is -7.55%.

For `CN1CCN(CCCCOc2cccc3ccccc23)CC1`, the inhibition is -39.4%.

Regarding `CCOC(=O)C1(C)CCCN(C(=O)c2ccc(F)c(Cl)c2)C1` (stereo not given), the inhibition is 2.88%.

Take `Oc1cccc2ccc(/C=C/c3ccc(Br)s3)nc12`: the inhibition was 45.8%.

For the compound `COc1cc2c(C(=O)O)c(C)n(C)c2c2ccccc12`, the inhibition was 6.89%.

As to `O=c1c(/C=N/O)coc2ccc(Cl)cc12`, the inhibition was 12.5%.

Turning to `COc1ccc(C(=O)Nc2ccccc2C(=O)N/N=C/c2ccc(O)c(OC)c2)cc1`, the inhibition was 84.9% (active).

Take `Cc1ccccc1NC(=O)C1CCN(C(=O)NC2CCCCC2)CC1`: the inhibition was -10.7%.

For `COc1ccccc1C(=O)NC(=S)Nc1ccc(N2CCOCC2)cc1`, the inhibition is 30.2%.

In the case of `Cn1nccc1C(=O)NC1CCCc2c1cnn2-c1ccc(F)cc1F` (stereo not given), the inhibition is 28%.

In the case of `Oc1c(Cl)cc(Cl)c(Cl)c1Cc1c(O)c(Cl)cc(Cl)c1Cl`, the inhibition was 80.3% (active).

Consider `O=C(CNC(=O)c1ccccc1)NCC(=O)OCc1ccc(Cl)cc1`, for which the inhibition is 17.5%.

On to `O=C(NCC(=O)N1CCN(c2ccccc2O)CC1)c1ccc2ccccc2c1`, for which the inhibition was 71.8% (active).

For the compound `O=C(c1ccc2c(c1)C(=O)N(Cc1ccncc1)C2=O)N1CCN(S(=O)(=O)c2ccc(OC(F)(F)F)cc2)CC1`, the inhibition is 0.85%.

For the compound `CCOc1ccc(/C=C(/NC(=O)c2ccccc2)C(=O)NCCC(=O)O)cc1`, the inhibition is 4.42%.

Take `O=C(CNCc1ccc(F)cc1)Nc1ccccc1-c1ccccc1`: the inhibition was 25.9%.

For `CC(NC(=O)COC(=O)c1ccc(Cl)cc1O)c1ccc(F)cc1` (stereo not given), the inhibition was 4.75%.

For `CN(C)/C=C(\C#N)C(=O)c1cccnc1Oc1ccc(F)cc1F`, the inhibition was -7.14%.

In the case of `CC(C)CCNC(=O)c1ccc2c(Cl)c3c(nc2c1)CCC3`, the inhibition is 55.3% (active).

Turning to `COc1ccc(C(=O)/C=C/Nc2ccccn2)cc1`, the inhibition was 72.4% (active).

Take `Cc1ccc(-c2cn3cc(C)ccc3n2)cc1`: the inhibition is 86.4% (active).

Consider `COc1cccc(CCNC(=O)c2cccc(NC(=O)C3=C(C)OCCS3)c2)c1`, for which the inhibition was 13.6%.

Regarding `CC(NC(=S)Nc1ccc(OC(F)F)cc1)c1ccc(F)cc1` (stereo not given), the inhibition is -5.08%.

In the case of `CCOc1cccc2cc(C(=O)OCC(=O)Nc3c(C)cccc3CC)c(=O)oc12`, the inhibition is -77.6%.

On to `COc1cccc2cc(C(=O)N3CCN(C(=O)c4ccccc4)CC3)c(=O)oc12`, for which the inhibition is -10%.

`COc1cccc2c1C(=O)c1c(O)c3c(c(O)c1C2=O)CC(O)(C(C)=NNC(=O)c1ccc(Cl)c(Cl)c1)CC3OC1CC(N)C(O)C(C)O1` (stereo not given): the inhibition is 69.6% (active).

With `CCOC(=O)CCCNC(=O)CN1C(=O)NC(CCc2ccccc2)C1=O` (stereo not given), the inhibition was -5.07%.

For `O=C(CC(O)(C(F)(F)F)C(F)(F)F)Nc1ccc(Cl)c(Cl)c1`, the inhibition was 59.2% (active).

For the compound `CC(=O)c1ccc(-c2cnc3c(NC=O)cc(-c4cccc(NS(C)(=O)=O)c4)cn23)cc1`, the inhibition is 22.6%.

For `Cc1ccc(F)cc1NC(=O)N1CCCN(c2ccc(C(F)(F)F)cn2)CC1`, the inhibition was 8.63%.

Consider `Cc1ccc(C)c(Cn2nnc3c(=O)[nH]c(C(=O)Nc4ccc(F)cc4)nc32)c1`, for which the inhibition is 30.7%.

Turning to `Cc1ccnc(NC(=O)c2ccc(Cl)c([N+](=O)[O-])c2)c1`, the inhibition was -25.6%.

As to `COc1ccc(N(CC(=O)NCc2ccc(F)cc2)C(=O)CCC(=O)Nc2nccs2)cc1`, the inhibition is -6.88%.

As for `COc1cccc(C(=O)OCc2cc(=O)oc3c(C)c(C)ccc23)c1OC`, the inhibition was 54.5% (active).

In the case of `CN(CCc1ccccn1)C(=O)c1ccc(OC2CCN(CCc3ccccc3)CC2)cc1`, the inhibition was -24%.

For the compound `Cc1cc(C)c2c(=O)[nH]c(SCC(=O)Nc3ccc(Br)cc3)nc2n1`, the inhibition is 10.6%.

For the compound `CC(=O)c1ccc(S(=O)(=O)NCCC(=O)N2CCN(c3ccccn3)CC2)cc1`, the inhibition is 0.71%.

Take `CCn1c(SCc2cccc(C(=O)O)c2)nnc1-c1ccc(Cl)cc1`: the inhibition was 6.17%.

`COc1ccc(C2C(C#N)=C(N)Oc3cc(N)ccc32)cc1OC` (stereo not given): the inhibition was -32.5%.

As for `CC(=O)Nc1cccc(C(=O)OCC(=O)c2ccc3c(c2)OCO3)c1`, the inhibition is 64.7% (active).

Regarding `Cc1noc(C)c1C(=O)NCC1COc2ccccc2O1` (stereo not given), the inhibition was 7.74%.

On to `COc1cccc(-c2cc(NC(C)=O)c3ncc(-c4cccc(C(C)=O)c4)n3c2)c1`, for which the inhibition was 12.8%.

On to `[O-][n+]1c2c(nn1-c1ccc(Cl)c(Cl)c1)-c1nonc1CC2`, for which the inhibition was 10.8%.

For the compound `COCCN(C(=O)CCC(=O)Nc1ccccn1)C(C(=O)NCCC(C)C)c1ccc(OC)cc1` (stereo not given), the inhibition is 5.49%.

Turning to `O=C(NCCC1CCCCN1S(=O)(=O)c1cccs1)C(=O)Nc1ccc(F)cc1F` (stereo not given), the inhibition is 1.77%.

As for `COc1ccc(C(=O)O)cc1S(=O)(=O)NCc1cccnc1`, the inhibition is -5.43%.

For `CCOc1ccc(NCCC(=O)c2ccc3c(c2)OCO3)cc1`, the inhibition is 9.47%.

As for `COc1ccc(CNC(=O)C2CCN(S(=O)(=O)N3CCOCC3)CC2)cc1`, the inhibition was 7%.

`O=C(/C=C/c1cnc2ccccc2n1)NC1CCCCCC1`: the inhibition was -49.1%.

As for `COc1ccc(CNC(=O)CCC(=O)Nc2nnc(C(C)C)s2)cc1`, the inhibition was -5.09%.

As for `COC(=O)CSc1snnc1-c1ccc(Cl)c(Cl)c1`, the inhibition is -45.5%.

`CC(C)C(C)(C#N)NC(=O)CSc1nncn1-c1ccccc1` (stereo not given): the inhibition is -7.95%.

As to `COc1ccc(N2CCN(C(=O)CNC(=O)c3ccc(C(C)(C)C)cc3)CC2)cc1`, the inhibition was -17.8%.

Turning to `C/C(=N\N(C)C)c1ccc(OCCOc2ccc([N+](=O)[O-])cc2)cc1`, the inhibition is -19.4%.

Consider `O=C(N=C1SC2CS(=O)(=O)CC2N1Cc1ccccc1)c1ccccc1` (stereo not given), for which the inhibition is -0.57%.

In the case of `Cc1ccsc1C(=O)OCC(=O)Nc1cccc(F)c1`, the inhibition was -57.4%.

As to `O=C(Cn1c(NCCO)nc2ccccc21)c1ccc(Cl)cc1Cl`, the inhibition is 22.3%.

In the case of `CC(=O)c1c(C)[nH]c(C(=O)COC(=O)c2cccc(S(=O)(=O)N(C)c3ccccc3)c2)c1C`, the inhibition was 71% (active).

On to `COc1ccc(-c2nn(-c3ccccc3)cc2CN2CCCO2)c(F)c1`, for which the inhibition was -17.1%.

With `CC1(C(=O)O)CCCN(C(=O)/C=C/c2ccccc2)C1` (stereo not given), the inhibition is -7.33%.

For the compound `c1ccc(CNc2ncnc3[nH]ncc23)cc1`, the inhibition was 12.9%.

As to `COc1cccc(-c2nnc(NC(=O)c3ccc(S(=O)(=O)N(CC(C)C)CC(C)C)cc3)o2)c1`, the inhibition was 12.8%.

On to `Cc1ccc2oc(=O)c3cnn(CC(=O)N(Cc4ccco4)C4CCCCC4)c3c2c1`, for which the inhibition is 58.7% (active).

Consider `CN(C(=O)Nc1ccc(Cl)cc1)n1cnc2ccccc2c1=O`, for which the inhibition was -48.7%.

Consider `Cc1ccc2oc(=O)c3cnn(CC(=O)N4CCCCCC4)c3c2c1`, for which the inhibition is 6.16%.

For `Cc1ccc2c(C)c(C(=O)N(C)CCC3CCCCO3)oc2c1C` (stereo not given), the inhibition was -35.3%.

Regarding `Cc1cccc(OC(=O)c2sc3ncn(C)c(=O)c3c2C)c1`, the inhibition is -27.1%.

On to `O=C(NCCc1ccccn1)c1cc(-c2ccc(Cl)cc2)nc2ccccc12`, for which the inhibition is 15.8%.

As for `COc1ccc(-c2c(C)cc3oc(=O)cc(-c4ccccc4)c3c2C)cc1F`, the inhibition is -22%.

With `Cc1ccc(CSc2nc(-c3ccccc3)c(C#N)c(=O)[nH]2)cc1`, the inhibition is 54% (active).

As for `O=c1[nH][nH]c(C(F)(F)F)c1C=NCc1ccccc1Cl`, the inhibition is -4.3%.

Turning to `Cc1cccc(NC(=O)/C=C/c2ccc3c(c2)OCO3)n1`, the inhibition was -33.1%.

In the case of `CC1=CC(=NNS(=O)(=O)c2ccc([N+](=O)[O-])cc2)CC(C)(C)C1`, the inhibition is -0.66%.

As for `CC(=O)Nc1ccc(NC(=O)CSC2=NS(=O)(=O)c3ccccc3N2)cc1`, the inhibition was -4.58%.

In the case of `CCOc1c2ccc(C(=O)NC3CCCc4ccccc43)cc2nn1CC` (stereo not given), the inhibition is 2.7%.

With `CN(CC(=O)NCc1ccncc1)S(=O)(=O)c1ccc(Br)cc1`, the inhibition is 0.22%.

As to `CC(=O)N1CCCc2cc(S(=O)(=O)N3CCCC(C(=O)N4CCN(c5cccc(Cl)c5)CC4)C3)ccc21` (stereo not given), the inhibition was 54.2% (active).

As for `CC(=O)N1CCN(c2ccccc2NC(=S)NC(=O)c2cc3ccccc3o2)CC1`, the inhibition was 5.79%.

Consider `CCC(=O)Nc1ccccc1C(=O)N1CCN(Cc2ccccc2)CC1`, for which the inhibition is 12.5%.

For `O=C(Nc1ccc(Cl)cc1)/C(=C1\CCCN1)[N+](=O)[O-]`, the inhibition was -75.7%.

For the compound `Cn1cc(/C=C/c2nc3ccccc3c(=O)n2-c2cccc([N+](=O)[O-])c2)c2ccccc21`, the inhibition was 53.2% (active).

Regarding `CC(=O)c1cccc(NC(=O)C2CCN(C(=O)c3ccccc3Cl)CC2)c1`, the inhibition is 1.66%.

Regarding `COc1ccc(NC(=O)C2C3CCC(O3)C2C(=O)O)cc1OC` (stereo not given), the inhibition is 8.24%.

`CN(C)CCNC(=O)c1ccc(Cl)c2cc3ccccc3nc12`: the inhibition was 51.8% (active).

With `O=C(NC1=CC(=O)c2ccccc2C1=O)c1ccccc1`, the inhibition is 63.7% (active).

Regarding `OCCCNc1nccc(-c2cc(Nc3cccc(Cl)c3)ncn2)n1`, the inhibition was 54.1% (active).

Turning to `Cc1ncc(CO)c(/C=N/NC(=O)c2cccc(S(=O)(=O)N3CCCC3)c2)c1O`, the inhibition is 32.4%.

Take `Cc1ccc(SCC(=O)Nc2ccc3c(c2)OCCO3)cc1`: the inhibition is -62.5%.

Turning to `O=C(CCNC(=O)Cn1ccc2ccccc2c1=O)NCCC1=CCCCC1`, the inhibition was 7.75%.

As for `O=C(NCCOc1ccccc1F)Nc1ccc(Br)cc1`, the inhibition is -33.8%.

For `CN(C(=O)CN1C(=O)S/C(=C\c2ccccc2F)C1=O)C1CCS(=O)(=O)C1` (stereo not given), the inhibition is 6.08%.

Regarding `Cc1ccc(SCC(=O)c2cc(C)c(OC(=S)N(C)C)c(C)c2)cc1`, the inhibition is 63.3% (active).

On to `CCOc1ccc(-c2cc(C(=O)N/N=C/c3ccc(O)cc3)c3ccccc3n2)cc1`, for which the inhibition was 42.4%.

As for `Cc1noc(C)c1S(=O)(=O)N1CCCC(C(=O)Nc2nccs2)C1` (stereo not given), the inhibition was -32.5%.

The values are drawn from PubChem BioAssay AID1347056 (Sanford-Burnham Center for Chemical Genomics, 2019).
